Compound activity from PubChem.
These entries were drawn from the full list.
aSyn UTR act – Activators via SNCA 5'UTR binding, MLPCN; alpha-synuclein 5'UTR reporter, activators screen; activity score, % (tested at 7.5 µM), hits read low; 7.1% of 300,000 active; in the data active means activity score below about -60%
Hits are given with their value; n = inactive.

SMILES	aSyn UTR act
CN(C)c1ccc(/C=N/NC(=S)NCc2ccccc2)cc1	-85
O=[N+]([O-])c1ccccc1-c1ccc(C(=S)N2CCCCC2)o1	-107
CCCCOC(=O)Nc1ccc(C(=O)OC)cc1	-110
CCC(=O)Nc1cnc(NC(=O)c2cccc(F)c2)cc1C	-107
CC(=O)Oc1ccc(-c2nc(-c3cccnc3)no2)cc1	-93
COc1ccc(NC(=O)/C=C/c2ccc(F)cc2)cn1	-114
Cn1nc(-c2ccccn2)nc2c(=O)n(C)c(=O)nc1-2	n
COc1ccc(-c2cc(C(F)(F)F)nc(S(=O)(=O)CCC(=O)N3CCOCC3)n2)cc1	-76
O=C(COC(=O)c1cccs1)c1ccc2ccccc2c1	-120.5
O=C(NC(=S)Nc1ccccn1)c1cccc([N+](=O)[O-])c1	-89
N#CC1=C(SCC(=O)Nc2ccccc2)NC(=O)CC1c1ccc(O)cc1 (stereo not drawn)	-128.0
Cc1c(-c2nc(-c3cccnc3)no2)cccc1[N+](=O)[O-]	-81
CC(/C=N/NC(=O)c1ccc(Cn2cc([N+](=O)[O-])cn2)o1)=C\c1ccccc1	-75.0
O=C(NC(=S)Nc1ccccc1Cl)c1ccco1	-112.2
COc1ccc(/C=N\Nc2ccccn2)c(OC)c1	-154.5
CCOC(=O)C1CCN(C(=O)c2cc3c(ccc4ccccc43)o2)CC1	-115
Cc1cc(C)n2ncc(/C(N)=N/OC(=O)c3ccccc3F)c2n1	-100
Cc1cc(=O)[nH]c(S/C=C/c2ccccc2)n1	-78
CCCC(=O)N=C1SC2CS(=O)(=O)CC2N1c1ccc(-c2nc3ccc(C)cc3s2)cc1 (stereo not drawn)	-132.2
O=C(CNc1cccc(F)c1)N1CCc2ccccc2C1	-195.3
Cc1nc2cc(NCc3nc4ccccc4n3Cc3ccccc3)ccc2n1C	-96
O=[N+]([O-])c1cccc(N/N=C/c2cccc3ccccc23)c1	-91.2
COc1cccc(CNC(=O)CN2C(=O)CSc3ccc(S(=O)(=O)N4CCCCC4)cc32)c1	-160
COc1ccc(Br)c(-c2nnc(CS(=O)(=O)c3ccccc3)o2)c1	-85
Nc1c(C(=O)c2ccccc2)sc2nsc(SCCN3CCCC3)c12	-87
SMILES	aSyn UTR act
Cc1c(C(=O)C(=O)N2c3ccc(F)cc3CCC2C)c2ccccc2n1C (stereo not drawn)	n
CCOC(=O)c1c(C)[nH]c(N=Nc2ccc(OC)cc2)c1C	-248.6
CC1(C)Cc2c(sc(NC(=O)c3ccco3)c2C(=O)O)CO1	-81
CC(=O)Nc1ccc2nc(NC(=O)c3cccnc3)sc2c1	-92
CS(=O)(=O)c1nc(-c2ccccc2)cc(C(F)(F)F)n1	-111.2
C/C(=N\Nc1nccnc1Cl)c1ccc(F)cc1	-104.3
COc1ccc(C(=O)Nc2nc3cc4c(cc3s2)OCO4)c(OC)c1	-98
O=C1CC(/C=C/c2ccc(Cl)cc2)=Nc2ccccc2N1	-226
N/C(=N\OC(=O)c1ccccc1[N+](=O)[O-])c1cccnc1	-96.9
CC(C)COc1ccc(-c2nnc(-c3ccco3)o2)cc1	n
CCn1c(SCc2ccc(OC)cc2)nnc1-c1ccncc1	-106.3
CC(=O)CSc1ccc(-c2nc3ccccc3[nH]2)cn1	-72.0
Cc1ccc(C(=O)/C=C/c2ccc(-c3ccc(C)cc3)o2)cc1	-72.5
O=c1c2[nH]c3cccc(Cl)c3c2ncn1CC1CCCO1 (stereo not drawn)	-80
Cc1ccc(-c2nc3ccsc3c(=O)[nH]2)cc1	-137.4
COc1ccc(NC(=O)Nc2cnccn2)cc1	-80
COc1ccc(NC(=O)/C=C/c2ccccc2)cn1	-116
Cc1nc(N)nc(N)c1/C=C/C(C)(C)c1ccc(Cl)cc1	n
Cc1ccc(C(=O)c2cccc(N)c2)cc1C	n
CCc1cccc(NC(=O)COc2ccccc2)c1	-92
CN(CC(=O)Nc1ccccc1Br)C(=O)c1cc2c(s1)CCCCC2	-121
CCCCCc1nc2c(=O)[nH]c3ccccc3c2o1	-78
O=C(NCCc1ccccc1F)c1ccc2c(c1)OCCO2	n
Brc1c(CSc2nc3ccccc3s2)nc2ncccn12	-109.6
CCCOc1ccc(-c2cc(C(=O)NCC3CCCO3)c3ccccc3n2)cc1 (stereo not drawn)	-73
SMILES	aSyn UTR act
O=C(N/N=C/c1c[nH]c2ccccc12)C1COc2ccccc2O1 (stereo not drawn)	n
COc1ccc(-c2nnc(NC(=O)c3ccco3)s2)cc1	-122
C=CCN1C(=O)CS/C1=N\N=C\c1cccc([N+](=O)[O-])c1	-73
O=C(CN1CCCC1)Nc1ccc(-c2nc3cc(NC(=O)CN4CCCC4)ccc3o2)cc1	-119
CCOC(=O)N1CCC(NC(=O)c2ccc3c(c2)sc2nc(-c4cccc(OC)c4)cn23)CC1	-213
COc1ccc(NC(=O)Nc2ccccn2)cc1OC	-79.4
Cc1cc(C(=O)O/N=C(\N)c2ccc(C(C)(C)C)cc2)no1	-223.3
C(=N\Nc1nncc2ccccc12)/c1ccccn1	n
O=C(CSc1nnc2ccccn12)N1CCc2ccccc2C1	-94
O=C1CCCC2=C1C(c1ccco1)Nc1ccc(C(=O)c3ccccc3)cc1N2 (stereo not drawn)	-81.1
O=C(Nc1cccc(Cl)c1)Nc1ccc(Br)cc1F	-115
O=C1C2C3CCC(C3)C2C(=O)N1c1ccc(OS(=O)(=O)c2ccccc2)cc1 (stereo not drawn)	-178.0
COc1ccc(Cc2nc(-c3cccc(C)c3)no2)cc1	-102
Cn1nnc2cc(C(=O)Nc3ccc(Cl)cc3)ccc21	-117
O=c1c(Br)c(N2CCCC2)cnn1-c1ccccc1	-138
O=C(O)c1ccc(N/N=C/c2ccc(OC(=O)c3cccc(Cl)c3)cc2)cc1	n
Cc1ccc(/C=C/C(=O)NCc2cccs2)cc1	-68
CC(=O)Nc1cccc(OCCCNC(=O)c2ccc(C(C)(C)C)cc2)c1	-72
CN1c2ccsc2/C(=N/Nc2ccccc2)CS1(=O)=O	-123
COc1ccc(/C=C(\C#N)c2nc3ccc(C)cc3[nH]2)cc1Oc1ccc(C(F)(F)F)cc1[N+](=O)[O-]	-85
CC(=NC1CCCCC1)C1=C(O)c2ccccc2C1=O	-121
CN(C)c1ccc(-c2nc3ccccc3n2C)cc1	n
O=C(NCc1cc2ccccc2[nH]1)c1ccccc1F	-80.9
O=C(O)c1cccc(-c2nnn(Cc3ccccc3)n2)c1	-84.6
CC(=O)Nc1ccccc1C(=O)C(=O)Nc1ccc(C)c(C)c1	-182
SMILES	aSyn UTR act
COc1ccc2c(c1)C(C)=CC(C)(C)N2S(=O)(=O)c1ccc(C)cc1	-63
O=C(Nc1ccccc1)Nc1cccc2nsnc12	-272.2
COc1cc(SC)ccc1C(=O)OCC(=O)N1CCCC1	-73.8
O=C(Nc1ccc(CN2CCOCC2)cc1)c1cccs1	-145
CCOC(=O)c1[nH]c2ccc(OC)cc2c1C	-122.3
Cc1cccnc1Nc1nc(-c2ccc(O)cc2O)cs1	-187.9
COc1ccc(C(=O)/C(C#N)=N/Nc2ccc([N+](=O)[O-])cc2)cc1	n
COc1ccc2c(=O)c(-c3ccccc3)coc2c1	-65
CCCNC(=O)c1oc2ccc3c(c2c1C)C=CC(C)(C)O3	-90.2
COc1cc(OC)c(C2CC(=O)N3CN(c4ccc(C)cc4)CSC3=C2C#N)cc1OC (stereo not drawn)	-127
Cn1c(C(C#N)C(=O)c2ccco2)nc2ccccc21 (stereo not drawn)	-125
Cc1ccccc1Cn1nnc(-c2cccc(C(=O)O)c2)n1	-78.5
CC1(C)Cc2c(sc(NC(=O)c3ccccc3)c2C(=O)O)CO1	-74
O=C(Nc1ncc(Cc2ccc(SC(F)F)cc2)s1)c1ccc(OC(F)F)cc1	-128.6
